For seven molecules, growth results are on record in PubChem BioAssay (NCI).

Common to all, as to assay: NCI-60 one-dose screen, 48 h (100 = growth as untreated, 0 = no growth, -100 = all killed)
One experiment deals with NCI-H23 lung. Particulars: 10 µM unless noted.
Another experiment concerns NCI-H226 lung. The note with it: 10 µM unless noted.
The next experiment has as its system NCI-H322M lung. Particulars: 10 µM unless noted.
In a further experiment the test system is HOP-62 NSCLC. The note with it: 10 µM unless noted.
The subject of the next experiment is NCI-H460 lung. The note with it: 10 µM unless noted.
The next experiment deals with HOP-92 NSCLC. The note with it: 10 µM unless noted.
In a further experiment the test system is NCI-H522 lung. Particulars: 10 µM unless noted.
In the next experiment the test system is A549/ATCC NSCLC. The note with it: 10 µM unless noted.
For another experiment, the system named is 786-0 renal. Particulars: 10 µM unless noted.
The subject of a further experiment is COLO 205 colon. Particulars: 10 µM unless noted.
Another experiment concerns DU-145 prostate. Particulars: 10 µM unless noted.
The subject of the next experiment is K-562 leukemia. Particulars: 10 µM unless noted.
The test system of the next experiment is MALME-3M melanoma. The note with it: 10 µM unless noted.
The test system of a further experiment is MDA-MB-231 breast. Particulars: 10 µM unless noted.
In another experiment the test system is RXF 393 renal. Particulars: 10 µM unless noted.
In a further experiment the test system is SF-268 CNS. The note with it: 10 µM unless noted.
A further experiment concerns SF-295 CNS. Particulars: 10 µM unless noted.
The subject of the next experiment is SF-539 CNS. The note with it: 10 µM unless noted.
In a further experiment the test system is UACC-257 melanoma. Particulars: 10 µM.
The subject of another experiment is M14 melanoma. The note with it: 10 µM unless noted.

Molecules are shown by their SMILES. This is part of a sample that, as a whole, favours compounds with a hit. Of some 83,000 tested, about 20% had one in any assay.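 Values shown are percent growth following 48 h exposure of cells in 96-well plates to a single concentration of compound; below 10 was considered active.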 Values without a mark were called inactive. The source made the active and inactive calls.

In the case of `COC(=O)c1cc(-c2cccs2)c(C#N)c(N)c1C#N`, the growth in the experiment on NCI-H23 lung is 96.7%; in the experiment with NCI-H226 lung, 101%; with NCI-H322M lung, 99.8%; in the experiment with HOP-62 NSCLC it was 90.3%; in the experiment on NCI-H460 lung it was 104%; in the experiment with HOP-92 NSCLC, 94.2%. Also, the growth in the experiment with NCI-H522 lung was 95.4%; with A549/ATCC NSCLC, 101%; in the experiment with 786-0 renal it was 100%; in the experiment on COLO 205 colon, 109%; in the experiment on DU-145 prostate, 109%; with K-562 leukemia it was 104%. In addition, the growth with MALME-3M melanoma is 116%; in the experiment with MDA-MB-231 breast it was 94.3%; in the experiment with RXF 393 renal it was 108%; with SF-268 CNS it was 99.5%; in the experiment with SF-295 CNS, 103%; in the experiment on SF-539 CNS it was 101%. The growth in the experiment on UACC-257 melanoma was 100%; in the experiment on M14 melanoma, 110%.

For the molecule `O=C(Nc1ccc(I)cc1)c1cccc([N+](=O)[O-])c1O`, the growth in the experiment on NCI-H23 lung is -6.76% (active); in the experiment on NCI-H226 lung, 20.5%; with NCI-H322M lung, 20.9%; with HOP-62 NSCLC it was 23.5%; with NCI-H460 lung, 17.5%; in the experiment on HOP-92 NSCLC it was -4.99% (active). Besides, the growth in the experiment with NCI-H522 lung was 1.75% (active); with A549/ATCC NSCLC it was 14.5%; in the experiment with 786-0 renal, 16.6%; with COLO 205 colon, 7.78% (active); in the experiment with DU-145 prostate, 32.5%; in the experiment with K-562 leukemia it was 14.7%. Besides, the growth in the experiment on MALME-3M melanoma is -4.07% (active); with MDA-MB-231 breast, 16.8%; with RXF 393 renal it was 31.1%; in the experiment with SF-268 CNS it was 24.1%; in the experiment with SF-295 CNS, 4.77% (active); in the experiment with SF-539 CNS it was 14.8%. In addition, in the experiment on M14 melanoma, the growth is 15.7%.

Consider `CCN(CC)P(=O)(N(CC)CC)N(CCCSC/C=C(\C)CC/C=C(\C)CCC=C(C)C)CCCN1CCN(C)CC1`, for which the growth in the experiment on NCI-H23 lung is 110%; in the experiment on NCI-H226 lung it was 96.9%; with NCI-H322M lung it was 108%; in the experiment with HOP-62 NSCLC, 106%; in the experiment with NCI-H460 lung, 101%; in the experiment on HOP-92 NSCLC, 82.4%. The growth was 91.6% with NCI-H522 lung; 87.6% in the experiment on A549/ATCC NSCLC; 101% in the experiment on 786-0 renal; 105% in the experiment on COLO 205 colon; 106% in the experiment on DU-145 prostate; 71.8% in the experiment with K-562 leukemia. Besides, the growth with MALME-3M melanoma is 98.7%; in the experiment with MDA-MB-231 breast, 111%; in the experiment with RXF 393 renal, 91.3%; in the experiment with SF-268 CNS, 102%; in the experiment on SF-295 CNS, 96.4%; with SF-539 CNS it was 106%. Besides, the growth is 110% with UACC-257 melanoma and 107% in the experiment on M14 melanoma.

In the case of `Cc1sc(N=Nc2ccc(N(C)C)cc2)[n+]([O-])c1C`, the growth in the experiment on NCI-H23 lung is 98.4%; with NCI-H226 lung it was 92.6%; in the experiment on NCI-H322M lung, 94.5%; in the experiment with HOP-62 NSCLC, 106%; with NCI-H460 lung, 99.3%; with HOP-92 NSCLC it was 74.7%. Moreover, the growth was 98.4% in the experiment with NCI-H522 lung; 100% in the experiment with A549/ATCC NSCLC; 103% in the experiment on 786-0 renal; 104% in the experiment on COLO 205 colon; 102% in the experiment with DU-145 prostate; 121% with K-562 leukemia. In addition, the growth in the experiment on MALME-3M melanoma is 91.2%; in the experiment on MDA-MB-231 breast, 96.2%; in the experiment on RXF 393 renal, 79.7%; in the experiment with SF-268 CNS it was 95.7%; in the experiment on SF-295 CNS it was 106%; in the experiment on SF-539 CNS it was 100%. In addition, the growth in the experiment with UACC-257 melanoma was 105%; in the experiment on M14 melanoma, 99.8%.

Consider `COc1cc(C(=O)/C=C/c2cc(C(=O)c3cc(OC)c(OC)c(OC)c3)ccc2OC)ccc1N`, for which the growth in the experiment with NCI-H23 lung is -29.8% (active); in the experiment with NCI-H226 lung, -38.7% (active); with NCI-H322M lung, 7.82% (active); with HOP-62 NSCLC it was 43.2%; with NCI-H460 lung it was -15.6% (active); with HOP-92 NSCLC it was 46.1%. Further, the growth is -58.9% (active) in the experiment with NCI-H522 lung; 18.5% with A549/ATCC NSCLC; 10.5% in the experiment on 786-0 renal; -58.8% (active) in the experiment on COLO 205 colon; 26.7% in the experiment on DU-145 prostate; 4.22% (active) in the experiment on K-562 leukemia. The growth in the experiment on MALME-3M melanoma was -36.1% (active); with MDA-MB-231 breast, 23.1%; in the experiment on RXF 393 renal, -32.5% (active); in the experiment with SF-268 CNS it was -28.1% (active); with SF-295 CNS it was 9.88% (active); in the experiment with SF-539 CNS it was -53.2% (active). Moreover, the growth in the experiment with UACC-257 melanoma is -11.9% (active); with M14 melanoma it was -52.9% (active).

As for `C[C@]12CC[C@@H]3c4cc(O)c(O)cc4CC[C@H]3[C@@H]1CC[C@@H]2O`, the growth in the experiment on NCI-H23 lung was 64.5%; in the experiment on NCI-H226 lung, 97.8%; in the experiment on NCI-H322M lung, 60.6%; in the experiment on HOP-62 NSCLC, 44.4%; with NCI-H460 lung it was 29.5%; with HOP-92 NSCLC, 18.1%. Also, the growth with NCI-H522 lung is -8.58% (active); in the experiment with A549/ATCC NSCLC, 43.3%; with 786-0 renal it was 43%; in the experiment on COLO 205 colon, 115%; in the experiment with DU-145 prostate it was 39.1%; in the experiment with K-562 leukemia, 7.32% (active). Besides, the growth with MALME-3M melanoma is 16.8%; with MDA-MB-231 breast, 48.1%; in the experiment on RXF 393 renal it was 28.7%; with SF-268 CNS, 46.7%; in the experiment with SF-295 CNS, 35%; with SF-539 CNS it was -1.85% (active). The values for the growth in the experiment with UACC-257 melanoma and in the experiment with M14 melanoma were 31.2% and 23.4%, respectively.

As for `CN(C)C/C=C/C(=O)Nc1cc2c(Nc3ccc(F)c(Cl)c3F)ncnc2cc1OCCOC(F)F`, the growth in the experiment with NCI-H23 lung is 26.6%; with NCI-H226 lung, 25.1%; in the experiment with NCI-H322M lung, 1.96% (active); with HOP-62 NSCLC it was 20.6%; in the experiment with NCI-H460 lung it was 36.6%; in the experiment with HOP-92 NSCLC it was -53.7% (active). Besides, the growth with NCI-H522 lung is -25.7% (active); with A549/ATCC NSCLC it was 21.8%; in the experiment on 786-0 renal it was 0.67% (active); in the experiment on COLO 205 colon it was 20.1%; in the experiment with DU-145 prostate, 10.4%; in the experiment on K-562 leukemia, 5.47% (active). For the same molecule, the growth was 35.3% with MALME-3M melanoma; -1.17% (active) in the experiment on MDA-MB-231 breast; -29.4% (active) with RXF 393 renal; 14.4% in the experiment with SF-268 CNS; 33.7% in the experiment with SF-295 CNS; 9.19% (active) in the experiment on SF-539 CNS. The growth in the experiment with M14 melanoma was 41.5%.
